PostGolgi yeast: growth inhibition of a yeast mutant, post-Golgi transport screen. AID 739. post-Golgi transport phenotypic cell assay. 98,000 compounds, 0.9% hits. inhibition, % at 10 µM;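 note: yeast cells grown in 1536-well plates; yeast grown about 18 h at 30C before absorbance read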
CYP2C9 activ: CYP2C9 (human) activation; P11712; recombinant CYP2C9, luciferin-H conversion, luminescence; stronger effect = higher value; factor 1 = untreated enzyme, 0 = blocked; activation factor at 5 µM; 96,000 compounds, 1.4% hits;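 active = activation factor of 2 or more for CYP2C9 at a 5 µM dose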
PostGolgi ctrl: growth of the yeast control strain, post-Golgi counter-screen. efflux-deficient yeast background strain, growth absorbance A615, 16 h. inhibition, % at 10 µM. 98,000 compounds, 5% hits. AID 738
CYP2C9 inhib: inhibitors of human CYP2C9; P11712; CYP2C9 Supersomes, luciferin-H conversion, luminescence; inhibition, % at 5 µM; 96,000 compounds, 20% hits; AID 777;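 active = blocking of liver enzyme CYP2C9 beyond about 50% at 5 µM, limit read from the data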
CYP2C19 activ: increases human CYP2C19 enzyme activity | recombinant CYP2C19, luciferin-H EGE luminescence; stronger effect = higher value; 0 = fully inhibited enzyme, 1 = untreated enzyme | activation factor at 5 µM | 96,000 tested, under 10 active;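 active = activation factor of at least 2 at 5 µM in the primary screen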
Target sequence (P33261 whole entry, looked up): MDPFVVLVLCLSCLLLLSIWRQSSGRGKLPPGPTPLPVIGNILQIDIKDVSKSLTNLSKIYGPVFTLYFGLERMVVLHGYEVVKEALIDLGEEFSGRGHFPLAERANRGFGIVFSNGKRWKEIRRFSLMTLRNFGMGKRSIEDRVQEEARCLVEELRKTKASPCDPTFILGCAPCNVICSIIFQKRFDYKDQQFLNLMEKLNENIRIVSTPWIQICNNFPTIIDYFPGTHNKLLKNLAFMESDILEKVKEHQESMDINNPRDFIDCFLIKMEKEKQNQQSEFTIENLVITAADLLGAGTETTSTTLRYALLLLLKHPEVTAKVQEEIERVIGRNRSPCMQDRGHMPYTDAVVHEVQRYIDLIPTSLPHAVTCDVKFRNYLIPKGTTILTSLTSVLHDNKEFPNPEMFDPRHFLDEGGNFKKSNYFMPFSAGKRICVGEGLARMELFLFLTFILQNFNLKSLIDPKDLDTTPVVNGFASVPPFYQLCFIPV
CYP2C19 inhib: blocks human cytochrome P450 2C19 | P33261 | inhibition, % at 5 µM | CYP2C19 Supersomes, luciferin-H EGE luminescence, 30 min | 96,000 compounds, 21% hits;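 active = CYP2C19 inhibition above a set limit at 5 µM in the primary screen, cut at about 50% in these data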
Each line names hits and unclear results; the compound was inactive in the other large screens. A selection: hits, their analogues and other compounds. The true share with any hit is near 32%. Cut-off read from the data, not from the text of the source, unless noted: active = inhibition above about 30%; inactive = the rest.

CCCCC(CC)C(=O)NCCCN1CCN(CCCNC(=O)C(CC)CCCC)CC1 (stereo unspecified)	none
COc1ccc(NC(=O)Cn2c(C)cc(=O)c3cccc(OC)c32)cc1	none (no result: PostGolgi yeast, PostGolgi ctrl)
Cn1c(Oc2ccccc2NCc2cc(Br)ccc2O)cc(=O)n(C)c1=O	CYP2C9 inhib 95, CYP2C19 inhib 76
Nc1c(C(=O)c2ccc(Br)s2)oc2ccccc12	PostGolgi ctrl 37
O=[N+]([O-])c1ccc(N(c2ccccc2)c2ccccc2)cc1	CYP2C9 inhib 51
FC(F)(F)c1ccc(CN2CCCCCC2)cc1	CYP2C19 inhib 52.8
CC1CCN(CC(=O)N2CCCc3c2c(=O)oc2ccc(OCc4ccccc4)cc32)CC1	CYP2C9 inhib 90, CYP2C19 inhib 53
Cc1ccc2c(c1)NC(=O)C(CC(=O)NCCN(CC(C)C)CC(C)C)O2 (stereo unspecified)	CYP2C9 inhib 51.3
Cc1cc(C)n2ncc(C(=O)NCc3cccnc3)c2n1	none
N#CC(C(=O)NCc1ccco1)c1nc2ccccc2nc1N1CCOCC1 (stereo unspecified)	CYP2C9 inhib 88, CYP2C19 inhib 79
CC(C)CNC(=O)CSc1ccc(Cl)cc1	none
Cc1ccc(NC(=O)CCC(=O)NNS(=O)(=O)c2ccccc2)c(C)c1	none
COc1ccc(OC)c(/C=C(\NC(=O)c2ccccc2)C(=O)N/N=C/c2ccc(C)s2)c1	none
Cc1cc(C(=O)O)c(CCCN)s1	none
O=C1CCCN1CC(CN1CCOCC1)Sc1nc2ccccc2c(=O)n1-c1ccccc1 (stereo unspecified)	CYP2C9 inhib 93, CYP2C19 inhib 88 (no result: PostGolgi yeast, PostGolgi ctrl)
CCOC(=O)c1cnc(SCC(=O)Nc2nc(C)c(C)s2)nc1N	CYP2C9 inhib 91, CYP2C19 inhib 51
Cc1csc(NC(=O)c2cccc(Cn3nc(C)c(Br)c3C)c2)n1	CYP2C9 inhib 90, CYP2C19 inhib 93
O=C(O)c1ccc(NC(CSCc2cccc(F)c2)C(=O)O)c([N+](=O)[O-])c1 (stereo unspecified)	CYP2C9 inhib 61.9
Cc1ccc(-n2cc(C(=O)c3ccc4ccccc4c3O)cn2)cc1	none
CCn1cc(C(=O)NCc2ccco2)c(=O)c2cc(S(=O)(=O)N3CCc4ccccc4C3)ccc21	CYP2C9 inhib 78
CC(C)(CN1CCCCC1)NS(=O)(=O)c1ccc(Cl)cc1	CYP2C19 inhib 55
COC(=O)COc1ccc(S(=O)(=O)NCc2ccco2)cc1Cl	CYP2C19 inhib 58
Cc1cc2ncn(C3CC(=O)N(Cc4ccccc4)C3=O)c2cc1C (stereo unspecified)	PostGolgi ctrl 40
Cn1c(C(=O)N2CCCC2)cc2c(=O)n(C)c3ccccc3c21	none
N=c1c(C(=O)NCc2ccccc2)cc2c(=O)n3ccccc3nc2n1Cc1ccco1	none
COc1ccccc1CNC(=O)CN(c1ccc(C)cc1)S(=O)(=O)c1c(C)nn(C)c1C	CYP2C9 inhib 80.6, CYP2C19 inhib 70.3
O=C(NCc1cccnc1)C1CCCN(Cc2cnn(-c3ccccc3)c2-n2cccc2)C1 (stereo unspecified)	none
CCOc1ccc(CNc2ccc3c(c2)ncn3C)cc1	none
Cc1ccc(NC(=O)N/C=C/c2ccco2)cc1	none
CCOC(=O)CN1C(=O)C(Sc2n[nH]c(-c3ccc(O)cc3)n2)CCc2ccccc21 (stereo unspecified)	CYP2C9 inhib 93.5, CYP2C19 inhib 81.6
CN(c1ccccc1)S(=O)(=O)c1ccc(C(=O)NCC2CCCO2)cc1 (stereo unspecified)	none
Cc1ccc(C(=O)COC(=O)C2CC(=O)N(c3nc(-c4ccccc4)cs3)C2)cc1C (stereo unspecified)	CYP2C9 inhib 90
Cc1cccc(NC(=O)C(NS(=O)(=O)c2ccc3c(c2)CCC(=O)N3)c2ccccc2)n1 (stereo unspecified)	none
O=C(CSc1ncn[nH]1)N1N=C2/C(=C/c3ccco3)CCCC2C1c1ccco1 (stereo unspecified)	CYP2C9 inhib 94, CYP2C19 inhib 88
CCOc1ccc(CCNC(=O)C2CCN(S(=O)(=O)CC)CC2)cc1OCC	none
Cc1ccc(-c2nc(CS(=O)CC(=O)NCCC(C)C)c(C)o2)cc1 (stereo unspecified)	CYP2C9 inhib 68
CCN(CC)CCCNC(=O)c1ccccc1C	none
Cc1nc2ncnn2c(C)c1CCC(=O)Nc1csc(N)n1	none (no result: CYP2C9 activ, CYP2C9 inhib, CYP2C19 activ, CYP2C19 inhib)
CC1CC(N(C(=O)C2CC2)c2ccccc2)c2ccccc2N1C(=O)C1CC1 (stereo unspecified)	none
O=C(C1COc2ccccc2O1)N1CCN(c2ccc(F)cc2)CC1 (stereo unspecified)	CYP2C9 inhib 75, CYP2C19 inhib 86
COC(=O)c1ccccc1NC(=O)c1cc2ncc(Br)cn2n1	none
O=S(=O)(c1ccccc1)N1N=C(c2cccs2)CC1c1ccc(Br)cc1 (stereo unspecified)	CYP2C9 inhib 52
O=C(Cc1c(C(=O)O)[nH]c2ccc(Cl)cc12)Nc1ccc2c(c1)OCCO2	none
COc1ccc2nc(NC(=O)CN3CCN(C)CC3)sc2c1	none
COc1ccc(/C=N/NC(=O)c2cccc([N+](=O)[O-])c2)cc1OS(=O)(=O)c1ccc(C)cc1	none
O=C(CCC(=O)OCC(=O)c1ccc(-c2ccccc2)cc1)Nc1cccc(Cl)c1	none
Cc1ccc(S(=O)(=O)C(C#N)c2nc3ccccc3nc2N2CCN(C)CC2)cc1C (stereo unspecified)	CYP2C9 inhib 75.2
CCn1c(CSCc2ccc(F)cc2)nnc1SCC(=O)NCc1ccccc1	none
CCCC(=O)Nc1ccccc1NC(=O)CN(C)S(=O)(=O)c1ccccc1	CYP2C9 inhib 58
Cc1ccc2c(c1)c1c3n2CCN(C(=O)Cn2c(-c4ccccc4)noc2=O)C3CCC1 (stereo unspecified)	CYP2C9 inhib 50.1
CCOC(=O)N1CCN(C(=O)C(C)(C)Oc2ccc(Cl)cc2)CC1	CYP2C9 inhib 84, CYP2C19 inhib 74
CC(SC1=NCCS1)C(=O)Nc1nnc(-c2ccc(Cl)cc2)s1 (stereo unspecified)	none
COC(=O)C1=C(C)NC(=O)NC1c1ccsc1 (stereo unspecified)	none
O=C(CCNS(=O)(=O)c1ccccc1F)NCc1ccc2c(c1)OCO2	CYP2C19 inhib 70
O=C(CN1C(=O)c2ccccc2S1(=O)=O)NCc1ccccc1Cl	CYP2C19 inhib 59
COCCCNC(=O)c1oc2ccc(S(=O)(=O)N(C)C3CCCCC3)cc2c1C	CYP2C9 inhib 76
COc1ccc(NC(NC(=O)c2ccc(OC)cc2)C(Cl)(Cl)Cl)cc1 (stereo unspecified)	CYP2C9 inhib 84, CYP2C19 inhib 66
COCCOC(=O)C(C#N)c1nc2ccccc2nc1N1CCCC1 (stereo unspecified)	CYP2C9 inhib 79, CYP2C19 inhib 85
COC(=O)c1ccc(OCC(O)CN2C(=O)NC(C)(C)C2=O)cc1 (stereo unspecified)	none
Cc1cc(O)c(-c2n[nH]c3c2C(c2cccc(O)c2)N(Cc2cccnc2)C3=O)cc1Cl (stereo unspecified)	CYP2C9 inhib 67
COc1ccc(CNC(=O)Cn2nc(Cc3cccnc3)c3ccccc3c2=O)cc1	CYP2C9 inhib 75.8
Cc1c(/C=C/C(=O)c2ccccc2)cnn1C	none
Cn1c2c(c3ccccc31)CCSC2=O	none
O=C(COc1ccc(Cl)cc1Cl)NCc1ccco1	none
CC(C)Oc1c(Cl)cc(CNC(C)(C)CO)cc1Cl	none
CC(CCc1ccccc1)NC(=O)c1cc2sccc2n1C (stereo unspecified)	none
COc1cc(CNc2ccccc2Oc2cc(=O)n(C)c(=O)n2C)cc(OC)c1OC	none

From PubChem BioAssay
